Drawing on ChEMBL document CHEMBL3988442, “University of Dundee, Small-Polar-MMV Screening Library” (2021), this text covers Percent Effect for 50 compounds.

Each structure is given as a SMILES string.

The target of assay [1] is T1, Aspartate--tRNA(Asp/Asn) ligase (Mycobacterium tuberculosis (strain ATCC 25618 / H37Rv)) (UniProt P9WFW3). Further: in the data most compounds retested in dose-response had high values.
T1 sequence (whole entry): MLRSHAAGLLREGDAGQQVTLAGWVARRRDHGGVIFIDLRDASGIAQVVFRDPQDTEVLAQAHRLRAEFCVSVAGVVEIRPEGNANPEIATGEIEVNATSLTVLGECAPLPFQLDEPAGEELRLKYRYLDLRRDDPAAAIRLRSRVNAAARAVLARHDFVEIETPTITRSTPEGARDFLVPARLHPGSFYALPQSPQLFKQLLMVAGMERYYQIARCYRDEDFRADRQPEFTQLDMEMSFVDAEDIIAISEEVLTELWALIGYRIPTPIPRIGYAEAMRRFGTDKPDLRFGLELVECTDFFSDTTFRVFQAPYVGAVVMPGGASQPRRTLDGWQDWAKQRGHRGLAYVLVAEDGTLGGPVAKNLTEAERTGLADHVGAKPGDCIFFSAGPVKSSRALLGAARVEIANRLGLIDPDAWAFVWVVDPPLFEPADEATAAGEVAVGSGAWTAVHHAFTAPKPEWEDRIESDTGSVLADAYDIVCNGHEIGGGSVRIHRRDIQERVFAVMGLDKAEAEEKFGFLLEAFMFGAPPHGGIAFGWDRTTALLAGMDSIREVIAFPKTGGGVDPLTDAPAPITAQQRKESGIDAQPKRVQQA
The assay can be described thus: Assay for Asp RNA synthetase-1 from Mycobacterium tuberculosis. It counts as functional. Also noted: scale not given: direction of the effect not stated beside the values. Particulars: 30 µM.

Assay [2] has as its target Shiga toxin 2 (Escherichia coli O157:H7) (UniProt P09385+P09386). The assay can be described thus: E. coli 0.157:H7 Shiga Toxin SOP - stx2 screening assay. It counts as functional. Also noted: scale not given: direction of the effect not stated beside the values. Particulars: 30 µM.

Take `CS(=O)(=O)c1ccc(NC(=O)NCc2ccc3c(c2)CCC3)cn1`: the figures for the Percent Effect in assay [1] and in assay [2] were 1.92% and -9.09%, respectively.

In the case of `Cc1cnn(CC2CCCCN2Cc2nc(N)c3ccccc3n2)c1` (stereo not given), the Percent Effect is -5.71% in assay [1] and -7.68% in assay [2].

For the compound `CCN1CCN(C2CCN(Cc3nnc(C(C)(C)C)o3)CC2)C1=O`, the Percent Effect was -1.73% in assay [1] and 25.7% in assay [2].

In the case of `CC(=O)N1CCCN(C(=O)c2oc(Br)cc2C)CC1`, the figures for the Percent Effect in assay [1] and in assay [2] were -0.167% and -13.6%, respectively.

For `Cc1csc(N2CCCN(C(=O)c3c(C)oc(C)c3C)CC2)n1`, the Percent Effect was -1.31% in assay [1] and -3.9% in assay [2].

Consider `Cc1noc(C(C)C)c1C(=O)NCc1cc(F)cc(F)c1`, for which the Percent Effect was -4.07% in assay [1] and 14.2% in assay [2].

In the case of `CCOc1ccccc1-c1noc(CN2CC(n3cccn3)C2)n1`, the values for the Percent Effect in assay [1] and in assay [2] were 0.259% and 34.8%, respectively.

For the compound `CC(CN1CCCC1)C(=O)N1CCC(c2nccn2CC2CC2)CC1` (stereo not given), the Percent Effect in assay [1] is -0.479%; in assay [2] it was -15.6%.

For `Cc1nnc2n1CCN(Cc1csc(Cc3ccccc3)n1)C2`, the figures for the Percent Effect in assay [1] and in assay [2] were -4.28% and 1.17%, respectively.

With `CN1CC(=O)N(c2ccccc2)CC12CCN(CC1CC1)C2` (stereo not given), the Percent Effect in assay [1] is 3.68%; in assay [2], -5.63%.

`COc1cccc2c1OCC(NC(=O)NC1CCN(C3CC3)CC1)C2` (stereo not given): the Percent Effect in assay [1] is -3.21%; in assay [2], 3.63%.

Regarding `O=C(Cc1ccsc1)N1CCCC(c2n[nH]c3nccnc23)C1` (stereo not given), the Percent Effect was -5.85% in assay [1] and 6.36% in assay [2].

Turning to `CCN(CC)C(=O)Nc1cc2c(cc1SC)OCCO2`, the Percent Effect in assay [1] was -1.51%; in assay [2] it was 12%.

Regarding `CCOc1ncccc1NC(=O)N1CCN(c2cccc(C)c2C)CC1`, the Percent Effect in assay [1] turned out to be 1.92%; in assay [2], 38.1%.

Turning to `CC(C)C(C(=O)N1CCN(Cc2ccncc2)CC1)n1cncn1` (stereo not given), the Percent Effect in assay [1] is 7.46%; in assay [2] it was -21.4%.

On to `CC(C)NC(=O)N1CCc2ncc(CN3CCOCC3)n2CC1`, for which the Percent Effect in assay [1] worked out at 3.1%; in assay [2], 0.463%.

As for `CCC(=O)NC1CCN(c2cccc(CC)c2)CC1`, the Percent Effect in assay [1] stood at 1.79%; in assay [2] it was 5.5%.

In the case of `O=C(NCc1ccco1)[C@H]1C[C@H]2OCC[C@H]2N(C(=O)c2ccco2)C1`, the Percent Effect in assay [1] is 3.58%; in assay [2], 6.55%.

In the case of `Cc1ccc(NC2CCN(C(=O)c3cccn3C)CC2)nn1`, the Percent Effect in assay [1] was -9.26%; in assay [2] it was -60.3%.

As to `CCCS(=O)(=O)c1ncc(CN2CCC(CO)CC2)n1CC1CCCO1` (stereo not given), the Percent Effect in assay [1] is -5.1%; in assay [2], -15.9%.

On to `CS(=O)(=O)CCNC(=O)C1(c2cccc(Cl)c2)CCCCC1`, for which the Percent Effect is 1.2% in assay [1] and -20.3% in assay [2].

For `COc1ccc(CN2C[C@@H]3OCCN(CC4CCCO4)[C@@H]3C2)cc1` (stereo not given in full), the results for the Percent Effect in assay [1] and in assay [2] were -0.535% and -4.29%, respectively.

As to `CC1=N[C@@]2(CC[C@@H]3CN(S(=O)(=O)N(C)C)C[C@@H]32)C(=O)N1CC(C)C`, the Percent Effect in assay [1] is 6.65%; in assay [2] it was -4.62%.

For the compound `CNC(=O)CS(=O)(=O)C1CCN(S(=O)(=O)c2ccccc2Br)CC1`, the values for the Percent Effect in assay [1] and in assay [2] were -6.53% and -14%, respectively.

On to `O=C(NCc1ccccn1)N(Cc1ccc(F)cc1F)C1CC1`, for which the Percent Effect in assay [1] is -1.6%; in assay [2], 10.3%.

With `O=C(c1ccc(F)c(F)c1)N1CCCSCC1CN1CCCC1` (stereo not given), the Percent Effect in assay [1] stood at 3.66%; in assay [2], 2.2%.

In the case of `Cc1c(I)cccc1C(=O)NCC1(CO)CC1`, the values for the Percent Effect in assay [1] and in assay [2] were 0.747% and 0.906%, respectively.

Consider `CC(C)c1cc(C(F)(F)F)n2nc(CCC(=O)O)nc2n1`, for which the Percent Effect in assay [1] was -1.46%; in assay [2], 52.4%.

As to `CC(C)n1ncc2c1NC(=O)CC21C(=O)Nc2c(Cl)cc(Cl)cc21` (stereo not given), the Percent Effect in assay [1] was found to be 0.842%; in assay [2], 1.79%.

For `O=C(NCc1cc[nH]n1)N(CCCO)C1CCc2ccccc21` (stereo not given), the results for the Percent Effect in assay [1] and in assay [2] were 1.93% and 0.536%, respectively.

Turning to `Cc1cccc(C(=O)NC(CN2CCCC2=O)c2ccccc2)n1` (stereo not given), the Percent Effect is -1.37% in assay [1] and 14% in assay [2].

Turning to `COc1cc(CC(O)CO)c(OC)c2c1OCO2` (stereo not given), the Percent Effect was -3.19% in assay [1] and -10.5% in assay [2].

With `Cc1ccc2c(c1)c(CNC(=O)C1CC(=O)N(C3CCCC3)C1)nn2C` (stereo not given), the Percent Effect in assay [1] is 4.05%; in assay [2] it was -18%.

Regarding `O=C(Cn1nc2c(cc1=O)CSCC2)NC(Cc1ccccc1)C(=O)O` (stereo not given), the Percent Effect in assay [1] is 0.581%; in assay [2], -19.5%.

As to `Cn1cnc2c1CCN(CCCOc1ccc(C#N)cc1)C2`, the values for the Percent Effect in assay [1] and in assay [2] were -4.46% and -24.8%, respectively.

With `CCCn1c(C)c(CC(=O)NC)c2c1CC(C)(C)CC2=O`, the values for the Percent Effect in assay [1] and in assay [2] were -1.07% and -13.3%, respectively.

As to `CS(=O)(=O)Cc1cccc(C(=O)N2CCCC(n3cccn3)C2)c1` (stereo not given), the Percent Effect in assay [1] was -2.52%; in assay [2] it was -47.9%.

Turning to `COc1c(C2CCCN2CC(=O)Nc2cc(C)no2)c(C)nn1C` (stereo not given), the Percent Effect amounted to 2.74% in assay [1] and 12.9% in assay [2].

Consider `COCC(c1cccc(C(F)(F)F)c1)N(C)C(=O)c1ccncc1` (stereo not given), for which the Percent Effect in assay [1] was -1.77%; in assay [2], -15.3%.

Regarding `CC(=O)N1CCN(Cc2csc(-c3cnn(C)c3)n2)CC1`, the results for the Percent Effect in assay [1] and in assay [2] were -1.03% and -1.47%, respectively.

Turning to `COCCOc1ccc(NC(=O)C2CCCN(C(N)=O)C2)cn1` (stereo not given), the Percent Effect in assay [1] is -2.23%; in assay [2], -2.19%.

Regarding `O=C(NCC1CCSCC1)N(CCCO)C1CCc2ccccc21` (stereo not given), the Percent Effect was 6.01% in assay [1] and -37.4% in assay [2].

As to `Cc1cccc(C)c1OCCNC(=O)NC(C)c1nncn1C` (stereo not given), the Percent Effect in assay [1] is -2.19%; in assay [2], -46.4%.

As for `Cc1cc(N2CCC(N(C)C(=O)Nc3ccccc3)CC2)nc(C)n1`, the Percent Effect in assay [1] is 7.13%; in assay [2], -20.7%.

As for `Cc1cccn2c(=O)cc(OC(=O)c3ccccc3)nc12`, the values for the Percent Effect in assay [1] and in assay [2] were -3.21% and -13.3%, respectively.

As for `CC(C)C(=O)NCC(=O)N(C)C1CCCN(CCc2ccccc2)C1` (stereo not given), the values for the Percent Effect in assay [1] and in assay [2] were -0.948% and -14.4%, respectively.

`COCCCC1CCCN(C(=O)CCc2cc(O)no2)C1` (stereo not given): the figures for the Percent Effect in assay [1] and in assay [2] were -7.41% and -0.726%, respectively.

For `CCOC(=O)N1CCC(C(=O)c2cc(F)ccc2F)CC1`, the Percent Effect in assay [1] came to 1.26%; in assay [2] it was 36.2%.

On to `CNC(=O)[C@H]1C[C@H]2OCC[C@H]2N(Cc2ccc(C)o2)C1`, for which the Percent Effect is -1.06% in assay [1] and -4.41% in assay [2].

Regarding `COCC(O)CNC(=O)c1coc(COc2ccc3sc(C)nc3c2)n1` (stereo not given), the Percent Effect in assay [1] was 5.55%; in assay [2], -20%.
